# According to PubChem BioAssay AID488969 (Vanderbilt High Throughput Screening Facility, 2010):
# In all, about 110,000 compounds were measured (“z-score”: median about -0.1, highest 2% from about 2 on). What follows is part of a selection rich in the highest values, with near analogues and random picks from the rest. Active and inactive are the calls of the source.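 The calls were made as follows: active = z-score in the third read window above 3 or below -3; inactive = the rest.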
# Target: Metabotropic glutamate receptor 8 (Rattus norvegicus) (UniProt P70579)
# Assay: rat mGluR8 modulators via GIRK flux, primary screen, cell-based, thallium flux, HTS (AID 488969)
# Conditions: HEK293 rat mGluR8, GIRK (G protein-gated inwardly rectifying potassium channel) thallium flux, FluoZin2; at 10 µM; stronger effect = higher value; submaximal glutamate (EC20) added with thallium
# Metabotropic glutamate receptor 8 (Rattus norvegicus), sequence (P70579 whole entry, looked up): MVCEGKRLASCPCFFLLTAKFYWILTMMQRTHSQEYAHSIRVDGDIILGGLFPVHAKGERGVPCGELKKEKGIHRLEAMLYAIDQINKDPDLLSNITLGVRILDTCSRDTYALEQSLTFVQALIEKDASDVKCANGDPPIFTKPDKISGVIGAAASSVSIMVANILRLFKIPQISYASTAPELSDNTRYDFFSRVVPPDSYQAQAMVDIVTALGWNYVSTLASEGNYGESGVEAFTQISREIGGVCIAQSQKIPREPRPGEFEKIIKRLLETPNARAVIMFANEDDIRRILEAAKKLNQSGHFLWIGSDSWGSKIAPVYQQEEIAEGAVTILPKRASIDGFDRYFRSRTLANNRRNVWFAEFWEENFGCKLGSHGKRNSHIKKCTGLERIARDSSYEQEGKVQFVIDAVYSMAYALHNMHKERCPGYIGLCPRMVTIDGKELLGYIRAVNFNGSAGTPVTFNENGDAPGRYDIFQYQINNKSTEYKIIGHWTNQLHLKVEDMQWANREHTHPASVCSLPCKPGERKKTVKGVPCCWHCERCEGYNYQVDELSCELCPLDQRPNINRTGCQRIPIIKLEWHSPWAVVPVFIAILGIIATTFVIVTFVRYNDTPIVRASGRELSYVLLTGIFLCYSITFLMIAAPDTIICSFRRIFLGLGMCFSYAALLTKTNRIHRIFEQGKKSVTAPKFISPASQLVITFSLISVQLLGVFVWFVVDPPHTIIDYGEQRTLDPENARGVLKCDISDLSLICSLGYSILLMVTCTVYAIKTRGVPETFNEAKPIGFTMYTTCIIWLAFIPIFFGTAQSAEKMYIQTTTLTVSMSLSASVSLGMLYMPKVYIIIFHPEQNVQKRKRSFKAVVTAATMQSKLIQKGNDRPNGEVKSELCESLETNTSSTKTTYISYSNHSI
row,SMILES,z-score
1,O=C(CSc1ccc2nnc(-c3cccc(F)c3)n2n1)N1CCCc2ccccc21,-0.911
2,COC(=O)c1ccc(NC(CC(C)C)C(=O)OC)c([N+](=O)[O-])c1 (stereo not drawn),1.05
3,CCC(Sc1ncnc2sc(C)c(C)c12)C(=O)OC (stereo not drawn),-0.469
4,CC(C)(C)C1CCC(OCC(O)CN2CCN(Cc3ccccc3)CC2)CC1 (stereo not drawn),-0.106
5,O=C(Oc1c(Cl)cc(Cl)c2cccnc12)N1CCOCC1,-0.0144
6,CCCCn1c(-c2csc3c2CCC(C)C3)n[nH]c1=S (stereo not drawn),7.55 (active)
7,O=C(NO)c1ccc(OC(F)F)cc1,0.319
8,CC(C)C(=O)NC(=S)Nc1ccccc1C(F)(F)F,0.0217
9,Cc1c(C(=O)O)cccc1-c1ccc(C=O)o1,0.12
10,CC(=O)N1N=C(c2ccc(C)cc2)OC1c1ccc(C(C)C)cc1 (stereo not drawn),-0.402
11,CN(CCC#N)C(=O)Cn1nc(Cc2ccncc2)c2ccccc2c1=O,1.89
12,Cc1ccc(OCC(=O)N2N=C(c3cccnc3)CC2(O)C(F)(F)F)cc1C (stereo not drawn),-0.105
13,COC(=O)c1nn(Cc2ccccc2)c(=O)c2ccccc12,0.721
14,CCC(C)NC(=O)c1ccccc1NC(=O)Nc1ccccc1 (stereo not drawn),6.32 (active)
15,CC/C(=N\NC(=O)c1ccccc1Cl)c1ccc(Br)s1,0.216
16,COC(=O)c1cc(NC(=O)c2ccoc2C)cc(C(=O)OC)c1,4.89 (active)
17,Cn1c(C23CC4CC(CC(C4)C2)C3)n[nH]c1=S,0.216
18,O=C(Nc1nc(-c2cc(Cl)sc2Cl)cs1)c1ccc(Br)s1,0.0927
19,Cc1cc(C)nc(N2CCCC(C(=O)NCC(c3ccccc3)c3ccccc3)C2)n1 (stereo not drawn),0.0177
20,N#CCC(=O)N/N=C1\CCCCC1C1CCCCC1 (stereo not drawn),0.419
21,N#Cc1c(-c2ccccc2)[nH]c(=S)[nH]c1=O,-0.744
22,N=c1n(CCO)c2ccccc2n1CCOc1ccccc1,-0.208

row,SMILES,z-score
1,COc1ccc(C(C)N2CC34C=CC(O3)C(C(=O)OCC(C)C)C4C2=O)cc1 (stereo not drawn),5.16 (active)
2,CCCN1CCC(NC(=S)Nc2ccc(C(=O)OCC)cc2)CC1,-0.26
3,O=C(CCc1nc(-c2ccc(Cl)cc2)no1)OCc1ccc(Br)cc1,-0.0119
4,CCc1ccc(OCC(=O)NC(=S)Nc2ccc(F)cc2)c(Br)c1,0.182
5,Cc1ccccc1-c1nc(CN2CCC(C(=O)NCC3CCCO3)CC2)c(C)o1 (stereo not drawn),-0.924
6,CC(C)(C)NS(=O)(=O)c1ccc(NS(C)(=O)=O)cc1,-0.0947
7,COc1cccc(C2C=C(Nc3ccccc3)C(=O)N2c2ccccc2)c1 (stereo not drawn),-0.22
8,CCOC(=O)c1c(NS(=O)(=O)c2cccc(OC)c2)sc2c1CCC2,16.9 (active)
9,CCCN1C(=O)c2cccc3c(N4CCCCC4)ccc(c23)C1=O,-0.337
10,Cc1ccccc1CSc1nnc(NC(=O)C2COc3ccccc3O2)s1 (stereo not drawn),0.0129
11,COc1ccc(/C=N/NC(=O)CSc2nnc(CCCc3ccc(OC)c(C)c3)o2)cc1,-0.18
12,COc1cccc(-c2ccc(=O)n(CC(=O)Nc3cc4c(cc3NC(C)=O)OCCO4)n2)c1,2.05
13,CCn1c(SCC(N)=O)nc2sc3c(c2c1=O)CCCC3,8.59 (active)
14,COc1cc(OC)cc(C(=O)NCc2n[nH]c(=S)n2-c2ccccc2OC)c1,-0.981
15,COc1ccc(OC)c(-c2oc3ccccc3c(=O)c2O)c1,0.149
16,CCOn1c(=O)c(-c2ccc(Cl)cc2)[n+]([O-])c2ccccc21,0.119
17,CC(C)c1nc(N2CCCC2)c(C#N)c2c1CCCC2,0.908
18,O=C(NC(=S)Nc1ccc2c(c1)OCO2)c1ccccc1,3.25 (active)
19,O=C(c1cc(-c2ccccc2)on1)N1CCCC1,3.32 (active)
20,CCOC(=O)C1=NN(C(=O)c2ccccc2)C(O)(c2ccc(C)cc2)C1 (stereo not drawn),10.5 (active)
21,CC(C)c1ccccc1NC(=O)COC(=O)/C=C/c1cccc([N+](=O)[O-])c1,5.9 (active)
22,O=C(c1ccc(Cl)c(S(=O)(=O)N2CCc3ccccc3C2)c1)N1CCN(c2ccccc2)CC1,-0.0565

row,SMILES,z-score
1,COc1cccc(NC(=O)N(CCCN2CCOCC2)C(C)c2cc3ccccc3o2)c1 (stereo not drawn),-2.21
2,CCOC(=O)c1c(-c2ccccc2)csc1NC(=O)c1nn(CC)cc1Br,-0.101
3,COc1ccc(S(=O)(=O)NNC(=O)c2cc3c4ccccc4n(C)c3s2)cc1,-0.127
4,CCOC(=O)C(NC(=O)CC)(N1CCc2ccccc2C1)C(F)(F)F (stereo not drawn),-0.138
5,N#Cc1cc2cc3c(cc2nc1N1CCOCC1)OCO3,-0.918
6,CNC(=S)N/N=C/c1ccc(C(C)C)cc1,3.01 (active)
7,Cc1c(NC(=O)/C(C#N)=C/c2c(Oc3ccccc3)nc3ccccn3c2=O)c(=O)n(-c2ccccc2)n1C,1.16
8,Fc1ccc(NC(=S)NCc2ccccc2Cl)cc1,1.74
9,O=C(CCCOc1ccc(Cl)cc1Cl)N/N=C\C1CCCCC1,-0.118
10,OCCN=c1cc(-c2ccccc2)oc2ccc(Cl)cc12,0.389
11,CC(C)[C@H](NC(=O)c1ccccc1)C(=O)N1CCc2ccccc21,-0.0295
12,CN1CCN(c2ncnc3c2cnn3-c2ccc(Cl)cc2)CC1,0.276
13,COCCCn1c(C)nnc1SCC(=O)NCc1ccco1,-0.305
14,Cc1ccccc1NC(=O)CNc1ccc(Cl)c(C(F)(F)F)c1,-0.365
15,COc1ccc(-c2noc(-c3ccccc3Cl)n2)cc1OC,-0.738
16,CNc1nc2ccccc2n1/N=C/c1cccc(OC)c1OC,-1.51
17,NC(=O)CSc1nc2cc([N+](=O)[O-])ccc2n1-c1cccc(C(F)(F)F)c1,0.159
18,O=C1CC(c2ccccc2)CN1S(=O)(=O)c1ccccc1 (stereo not drawn),0.00794
19,CN(C)c1cccc(C(=O)Nc2ccc3nc4n(c(=O)c3c2)CCCCC4)c1,-0.303
20,Cc1nc2sccc2c(=O)n1-c1cccc(Cl)c1,-0.144
21,COc1ccc2nc(/N=C\N(C)C)sc2c1,0.401
22,Cc1cccc(C(=O)/C=C2/c3ccccc3CC(C)(C)N2C)c1,-0.509

row,SMILES,z-score
1,CCc1cc2c(NCc3ccco3)ncnc2s1,-0.444
2,COc1ccc(-c2noc(CSc3nnc(Cc4ccccc4)n3-c3ccc(Cl)cc3)n2)cc1,0.663
3,Cc1ccc(C)c(N(CC(=O)NN=C2CCCCCCC2)S(C)(=O)=O)c1,-0.202
4,COc1ccc(Cn2nnnc2C(c2ccc(C)cc2)N2CCN(C3CCCC3)CC2)cc1 (stereo not drawn),0.353
5,COc1ccc(NC(=O)c2cc3ccccn3n2)cc1,-0.0979
6,CCc1[nH]nc2c1C(c1ccncc1)C(C#N)=C(N)O2 (stereo not drawn),0.499
7,O=C(NC(=S)Nc1ccc(N2CCOCC2)cc1)c1cccc(Cl)c1,4.95 (active)
8,O=C(NC(=S)Nc1nc2c(s1)CCCC2)c1ccccc1,4.37 (active)
9,COCCCNC(=O)c1cccc(NC(=O)c2ccccc2)c1,-0.13
10,CCN(CC)CC(=O)Nc1ccc2c(c1)Nc1ccccc1CC2,2.49
11,C=CCC(NCc1ccccc1)c1ccc(C)o1 (stereo not drawn),0.143
12,O=C(N/N=C/c1ccncc1)c1cc(Br)ccc1OCc1ccccc1,0.109
13,O=C(Nc1cccc2ncccc12)c1ccc(-c2ccc(Br)cc2)o1,-0.163
14,CCOc1ccc(N2C(=O)CC(SC(=NC)Nc3ccc(F)cc3)C2=O)cc1 (stereo not drawn),3.7 (active)
15,N/C(=N\OC(=O)Cc1cccc2ccccc12)c1ccccn1,0.135
16,CC(=O)c1cc2c(cc1NC(=O)CN1CCCCC1C)OCO2 (stereo not drawn),-0.0192
17,CCn1c(SCc2ccc(Cl)cc2)nnc1-c1ccccc1,3.4 (active)
18,Cc1cccc(N2CCN(C(=O)Cn3sc4nc(C)cc(C)c4c3=O)CC2C)c1 (stereo not drawn),0.149
19,COc1ccc(-c2nsc3c(SCC(=O)Nc4cc(C)ccc4C)ncnc23)cc1,0.00156
20,Cc1ccc(CNC(=S)Nc2ccc(C)c([N+](=O)[O-])c2)cc1,0.255
21,Cc1nc2sccn2c(=O)c1Cl,0.324
22,Cc1ccc2[nH]c(=O)c(C(c3nnnn3C(C)(C)C)N3CCN(C(=O)c4ccco4)CC3)cc2c1 (stereo not drawn),-0.0115

row,SMILES,z-score
1,O=c1c2ccc(Cl)cc2nc(-c2cccc(C(F)(F)F)c2)n1O,10.9 (active)
2,O=c1c2c(nc3cc(-c4ccccc4)[nH]n13)CCC2,-0.413
3,CCc1cccc2c(C(=O)COC(=O)/C=C/c3ccc(O)c(OC)c3)c[nH]c12,0.418
4,CC(C)(C)NC(=O)Cn1nnc(-c2ccc(Cl)cc2)n1,-0.11
5,Cc1cccc(NC(=O)c2sc(NC(=O)COc3ccccc3)c(C#N)c2C)c1C,-0.152
6,CCn1cc(C2=NOC(C(=O)Nc3ccccc3C(=O)OC)C2)c(C)n1 (stereo not drawn),-0.574
7,CCOc1ccc(Cl)cc1/C=N/O,-0.395
8,O=C(Nc1ncc(Cl)cn1)c1cccs1,0.0318
9,COc1ccc(/C=C2\C(=O)N(c3c(Cl)cc(Cl)cc3Cl)N=C2NC(=O)c2cccc([N+](=O)[O-])c2)cc1,-0.0535
10,O=C(CSc1c[nH]c2ccccc12)NCC1CCCO1 (stereo not drawn),-0.0605
11,CCOc1ccc(NC(=O)CCNc2c(N3CCCC3)c(=O)c2=O)cc1,-0.437
12,CCOC(=O)c1c(C)n(C)c2ccc(O)c(CN3CCC(C)CC3)c12,3.63 (active)
13,O=C(OC1CCN(c2ncc(C(F)(F)F)cc2Cl)CC1)c1ccc(Cl)cc1,-0.0974
14,CC1CC(C)(C)Nc2ccc(OC(=O)c3ccco3)cc21 (stereo not drawn),2.2
15,COc1cccc(NC(=O)NCCCSC2CCCCC2)c1,4.47 (active)
16,O=C(COC(=O)c1ccccc1NC(=O)c1ccccc1)c1ccc([N+](=O)[O-])cc1,-0.202
17,O=C(COc1ccc(Br)cc1Br)NC(=S)N1CCCc2ccccc21,4.66 (active)
18,CCOc1ccc(Cl)cc1CNCCNCC(C)O (stereo not drawn),2.17
19,COc1ccc(S(=O)(=O)NC(C(C)C)C(C)C)cc1OC,0.101
20,CCOC(=O)Cc1csc(NC(=S)NC(=O)CC(C)C)n1,1.27
